High-throughput results as filed in PubChem BioAssay.
KCNQ2 enhance: potentiators of rat KCNQ2 potassium channel; O88943; CHO-K1 KCNQ2, FluxOR thallium flux fluorescence; stronger effect = higher value; B-score at 10 µM; hit rate 0.54% among 310,000; AID 2239;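 active = fluorescence ratio B-score at least 3 SD of library B-scores, with initial fluorescence B-score within 3 of them, cut at about 5.3 in these data; same plate scores as AID 2156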;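 note: B-score of peak minus minimum over baseline fluorescence ratio after K+ and Tl+ stimulus; positive B-score means potentiation of KCNQ2 with more thallium influx and brighter signal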
Target sequence (O88943 whole entry, looked up): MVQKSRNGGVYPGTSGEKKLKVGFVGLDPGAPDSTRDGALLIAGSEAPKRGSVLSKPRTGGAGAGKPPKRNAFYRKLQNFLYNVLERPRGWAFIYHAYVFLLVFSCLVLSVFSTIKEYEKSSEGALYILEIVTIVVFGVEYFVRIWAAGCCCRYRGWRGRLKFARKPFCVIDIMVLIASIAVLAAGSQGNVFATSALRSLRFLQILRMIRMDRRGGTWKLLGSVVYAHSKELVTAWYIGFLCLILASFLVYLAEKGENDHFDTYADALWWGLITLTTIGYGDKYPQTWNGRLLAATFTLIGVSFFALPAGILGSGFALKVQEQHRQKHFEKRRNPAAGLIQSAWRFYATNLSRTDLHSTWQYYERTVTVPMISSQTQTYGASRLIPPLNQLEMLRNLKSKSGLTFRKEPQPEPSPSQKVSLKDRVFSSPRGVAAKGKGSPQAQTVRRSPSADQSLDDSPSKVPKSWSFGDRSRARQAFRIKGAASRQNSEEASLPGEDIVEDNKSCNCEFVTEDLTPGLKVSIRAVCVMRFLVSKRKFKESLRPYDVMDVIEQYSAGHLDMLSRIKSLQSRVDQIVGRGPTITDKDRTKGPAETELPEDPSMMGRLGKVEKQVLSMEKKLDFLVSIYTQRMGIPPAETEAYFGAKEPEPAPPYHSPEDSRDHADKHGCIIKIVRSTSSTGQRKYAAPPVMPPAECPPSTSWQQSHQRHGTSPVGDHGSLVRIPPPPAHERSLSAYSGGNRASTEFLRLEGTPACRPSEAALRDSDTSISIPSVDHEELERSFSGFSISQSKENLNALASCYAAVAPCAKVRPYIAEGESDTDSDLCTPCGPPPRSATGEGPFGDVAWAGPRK
KCNQ2 inh: KCNQ2 (rat) channel inhibition. B-score at 10 µM. CHO-K1 KCNQ2, FluxOR thallium flux, 20 min; stronger effect = lower value. hit rate 1.1% among 310,000. AID 2156;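 active = fluorescence ratio B-score at most minus 3 library SDs, with starting brightness B-score within 2 library SDs, cut at about -5.5 in these data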
Kir21 conf inh: confirmation of mouse Kir2.1 potassium channel inhibitors. shares compounds with KCNQ2 enhance. Kir2.1-expressing cells, FluxOR thallium flux fluorescence; stronger effect = lower value. Tl flux remaining, % of negative control (stronger effect = lower value), % at 10 µM. hit rate 41% among 2,300;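 active = Primary-screen hit whose thallium flux fell at least 3 control SD below untreated wells in both duplicates, with normal baseline fluorescence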;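 note: 0% = blank wells without stimulus and 100% = stimulated no-compound controls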
HEK293 ctr: counter-screen for Kir2.1 inhibitors: effect in parental HEK293 cells. hit rate 19% among 2,300. shares compounds with KCNQ2 enhance. FluxOR thallium flux fluorescence; 0% = unstimulated blank wells. FluxOR signal as % of negative control (100 = no effect), % at 10 µM;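 active = dye signal at least 3 control SD above or below untreated wells in both duplicates, raw fluorescence within 3, either direction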;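 note: percent is based on the flux ratio of peak minus minimum fluorescence over baseline F0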
CHO-K1 Tl ctr: counter-screen for KCNQ2 potentiators: effect in parental CHO-K1 cells; shares compounds with KCNQ2 enhance; FluxOR thallium flux fluorescence; zero = vehicle mean+3SD, 100% = vehicle-minus-blank window; activity increase over 3SD of controls, % at 10 µM; hit rate 43% among 1,200; AID 2282;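 active = signal rise of at least 3 SD above the untreated control mean, in both duplicate wells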;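 note: counter screen of KCNQ2 potentiator hits so any rise reflects channel-independent effects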
KCNQ1 pot spec: human KCNQ1 counter-target activity of KCNQ2 potentiators | shares compounds with KCNQ2 enhance | CHO KCNQ1 stable, FluxOR thallium flux fluorescence; beyond 3SD, as % of vehicle-control signal | activation over 3SD threshold, % at 10 µM | hit rate 28% among 1,200 | AID 2283;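 active = fluorescence ratio rise of at least 3 SD of vehicle wells above their mean, in both replicate wells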;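 note: 0% = vehicle mean plus 3 SD and 100% = vehicle minus unstimulated blank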
KCNQ2 pot conf: confirmation of rat KCNQ2 potassium channel potentiators. shares compounds with KCNQ2 enhance. potentiation, less the hit threshold, % at 10 µM. hit rate 68% among 1,200. AID 2287. CHO-KCNQ2 cells, FluxOR thallium flux fluorescence;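 active = fluorescence ratio rising 3 SD or more over the vehicle control mean in both replicates, plus primary screen hit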;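 note: peak minus minimum thallium fluorescence divided by baseline after K/Tl stimulus; 0% = vehicle mean plus 3 SD and 100% = vehicle minus unstimulated blank difference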
Kir21 spec: mouse Kir2.1 off-target activity of KCNQ2 potentiators. HEK293 Kir2.1, FluxOR thallium flux fluorescence. AID 2345. hit rate 2% among 1,200. activity over 3SD threshold, % at 10 µM. shares compounds with KCNQ2 enhance;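 active = fluorescence ratio rise of at least 3 SD above the vehicle-control mean, seen in both replicates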;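 note: 0% = vehicle mean plus 3 SD and 100% = vehicle minus no-stimulus blank window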
KCNQ2 W236L MoA: KCNQ2 potentiators acting on retigabine-insensitive rat KCNQ2 W236L mutant; current increase over 3SD of negative controls (%), stronger effect = higher value, % at 25 µM; CHO KCNQ2-W236L, automated patch clamp current; hit rate 10% among 940; AID 2558; shares compounds with KCNQ2 enhance;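 active = current increase at least 3 SD of the untreated controls above them in both duplicate recordings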
An asterisk follows results filed as active; i = inactive; x = not tested or not shown. An excerpt weighted towards active compounds, which were near 1.6% of everything screened.

SMILES	KCNQ2 enhance	KCNQ2 inh	Kir21 conf inh	HEK293 ctr	others
Cc1ccccc1OCC(=O)Nc1nnc(C2CCCC2)s1	x	i	x	x
CN(c1ccccc1)S(=O)(=O)c1cc(Cl)ccc1Cl	x	i	x	x
COCc1nnc(NC(=O)c2c(-c3c(Cl)cccc3Cl)noc2C)s1	x	i	x	x
O=C(OC(C(=O)Nc1ccc(Cl)cc1C(F)(F)F)c1ccccc1)C1=COCCO1 (centres undefined)	x	i	x	x
CCOC(=O)N1CCN(c2nc(-c3ccccc3)c3cc(C)ccc3n2)CC1	x	i	x	x
C=CCOc1ccc(CN(C)C(=O)CNC(=O)c2ccc(-c3ccccc3)cc2)cc1	1.5	i	x	x
Cc1onc(-c2ccccc2)c1CNS(=O)(=O)c1cccc(Cl)c1	0.47	i	58%*	i
CCOC(=O)N1CCN(C(=O)c2ccc3c(c2)N=C(CC)c2cc(C)ccc2S3)CC1	x	i	x	x
CC(C)(C)c1cc(-c2n[nH]c(=S)n2-c2ccccc2F)n[nH]1	5.3*	i	i	154%*	CHO-K1 Tl ctr=-5;KCNQ1 pot spec=-39;KCNQ2 pot conf=44*;Kir21 spec=-36;KCNQ2 W236L MoA=20%*
CN(C)C(=O)COC(=O)[C@H](Cc1ccccc1)NC(=O)c1ccco1	x	i	x	x
COc1ccc(CN2CCCC(C(=O)c3cccc(C(F)(F)F)c3)C2)cc1O (centres undefined)	x	i	40%*	i
COc1cccc(C(C)NC(=S)NCc2ccc(Cl)cc2)c1 (centres undefined)	0.34	i	52%*	i
Cc1cc(C)n(-c2ccc(NC(=O)C3CCCCN3Cc3cccc4c3OCO4)cc2)n1 (centres undefined)	x	i	x	x
CCN(CC(=O)Nc1c(F)cccc1F)C(=O)c1ccc2ncsc2c1	1	i	x	x
Cc1ccc(S(=O)(=O)NCC(=O)N(CC(=O)NCC2CCCO2)Cc2ccc(Cl)cc2)cc1 (centres undefined)	1.8	i	x	x
O=C(c1ccc(Cl)cc1)[C@@H]1[C@@H]2C(=O)N(c3cccc4ccccc34)C(=O)[C@@H]2C2c3ccccc3C=NN21 (some centres undefined)	x	i	x	x
Cc1[nH]n(-c2ccccc2)c(=O)c1S(=O)(=O)c1ccccc1	x	i	28%*	i
Cc1cccc(N(C(=O)c2csnn2)C(C(=O)NCc2ccccc2)c2ccc(C)o2)c1 (centres undefined)	x	i	x	x
CCOc1cc(C(c2c(C)[nH][nH]c2=O)c2c(C)[nH][nH]c2=O)ccc1OC(=O)c1cccc([N+](=O)[O-])c1	x	i	x	x
COc1cc(C(=O)NCCCC2CCCC2)ccc1OC1CCN(C(C)=O)CC1	x	i	x	x
CCC(=Nc1ccccc1O)C1=C(O)CC(c2ccccc2)CC1=O (centres undefined)	0.29	i	x	x
O=C(Nc1ccccc1NC(=O)c1csnn1)c1csnn1	x	i	x	x
Cc1[nH]c2ccc(C(=O)NCCCN3CCN(C)CC3)cc2c1C	x	i	x	x
O=C(CCN1C(=O)C2CCCCC2C1=O)NNC(=O)c1cccc(Cl)c1 (centres undefined)	0.27	i	x	x
COc1ccc(OC)c(NC(=O)NC2CCCCCCC2)c1	12*	i	i	i	CHO-K1 Tl ctr=-15;KCNQ1 pot spec=-28;KCNQ2 pot conf=3.5*;Kir21 spec=-42;KCNQ2 W236L MoA=i
SMILES	KCNQ2 enhance	KCNQ2 inh	Kir21 conf inh	HEK293 ctr	others
CCNc1nc(NC(C)C)nc(SCCOC(=O)c2ccccc2)n1	x	i	x	x
C/C=C/c1ccc(OCCOCCNCc2ccccc2)c(OC)c1	0.43	i	30%*	i
Cc1ccc(NC(=O)CN(C)C(=O)c2ccccc2OCc2c(C)noc2C)cc1	x	i	x	x
CN(C)S(=O)(=O)c1cccc(NC(=S)Nc2cc(Cl)cc(Cl)c2)c1	1	i	x	x
COc1ccc(C(=O)NNC2=C(C(=O)C(F)(F)F)CCC2)cc1	5.5*	i	i	i	CHO-K1 Tl ctr=14*;KCNQ1 pot spec=32*;KCNQ2 pot conf=6.0*;Kir21 spec=-37;KCNQ2 W236L MoA=i
Nc1nc2c(Cl)cc(Cl)cc2s1	0.89	i	x	x
COc1ccc(NC(=O)CC(C)n2ccnc2)cc1 (centres undefined)	x	i	x	x
CCOC(=O)C1CCN(Cc2c(O)ccc3ccccc23)CC1	0.29	i	70%*	i
COc1ccc(CCNC(=O)c2coc(=O)c(Br)c2)cc1	0.05	i	x	x
Cc1cccc(NC(=O)CCC(=O)N/N=C/c2ccco2)c1	x	i	x	x
O=C(CN1CCC(Cc2ccccc2)CC1)NCCc1ccc(F)cc1	16*	i	x	x	CHO-K1 Tl ctr=69*;KCNQ1 pot spec=-19;KCNQ2 pot conf=56*;Kir21 spec=-90;KCNQ2 W236L MoA=i
O=C(CSc1ccccc1)Nc1ccccc1N1CCOCC1	x	i	i	i
O=C(NC(=S)Nc1ccc(C(F)(F)F)cc1)c1csnn1	21*	i	i	398%*	CHO-K1 Tl ctr=2.2*;KCNQ1 pot spec=-26;KCNQ2 pot conf=69*;Kir21 spec=-23;KCNQ2 W236L MoA=i
CC(CCc1ccccc1)NC(=S)NC(=O)c1ccco1 (centres undefined)	5.6*	i	i	183%*	CHO-K1 Tl ctr=-26;KCNQ1 pot spec=-14;KCNQ2 pot conf=-3;Kir21 spec=-36;KCNQ2 W236L MoA=i
COc1ccc(-c2cc(C)no2)cc1S(=O)(=O)N(C)c1ccc(C)c(C)c1	x	i	x	x
O=C(NC(=S)Nc1ccccc1N1CCCC1)c1ccco1	7.5*	i	i	182%*	CHO-K1 Tl ctr=69*;KCNQ1 pot spec=-30;KCNQ2 pot conf=-8;Kir21 spec=-42;KCNQ2 W236L MoA=i
CCCCCCCCn1c2c(c(=N)c3ccccc31)CCC2	-5.7	-5.7*	14%*	i
Cc1ccc(/C(N)=N/OC(=O)C(C)c2ccc([N+](=O)[O-])cc2)cc1 (centres undefined)	x	i	x	x
COc1cc(C(=O)NC(=S)Nc2ccc(Cl)cn2)cc(OC)c1OC	x	i	x	x
CC(=O)c1cccc(OCC(O)CNCCc2ccc(Cl)cc2)c1 (centres undefined)	0.27	i	x	x
O=C1N(c2cccc(Cl)c2)C(c2ccc(Cl)cc2)N2CCCN12 (centres undefined)	x	i	x	x
CCc1cc(-c2n[nH]c(=S)n2C(C)c2ccccc2)cs1 (centres undefined)	1.9	i	50%*	i
CCCCCCCCCCCCCCCC[N+](C)(C)CC	x	i	52%*	i
COc1ccc(N2CC(C(=O)Nc3ccncc3)CC2=O)cc1 (centres undefined)	0.85	i	x	x
Cc1cccc(NC(=O)c2cc[n+]([O-])cc2)c1C	0.49	i	x	x
N=c1c2c(-c3ccccc3)c(-c3ccccc3)n(Cc3ccco3)c2ncn1Cc1ccco1	-6.9	-6.9*	54%*	i
